Screening results (PubChem)
The sample as a whole holds a higher share of hits than the screen did.
ALOX12 inhib: qHTS Assay for Inhibitors of 12-hLO (12-human lipoxygenase) | purified 12-hLO, xylenol orange hydroperoxide absorbance | Potency, µM (top dose mostly 57.1 µM), for inactives: at the top dose activity change, negative = inhibition, most hits filed as inhibitors | hit rate 0.12% among 150,000; also: potency is read from the fitted curve at half-maximal effect; nearly all actives have a fitted effect of over 55% in size
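Purified human 12hLO (150 nM), preincubated 15 min with compound, then 40 uM arachidonic acid for 30 min, room temperature, Hepes pH 7.0 with 0.01% Triton X-100. Hydroperoxide detected by ferrous iron/xylenol orange; 573/405 nm absorbance ratio gives reaction progress.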
IMPase Li cell: qHTS Assay for Identifying the Cell-Membrane Permeable IMPase Inhibitors: Potentiation with Lithium; hit rate 0.35% among 210,000; CHO-M1 cells, IP1 TR-FRET (IP-One), carbachol + lithium; AID 1457, 2008; Potency, µM (top dose mostly 59.4 µM), for inactives: at the highest dose activity, negative = IMPase inhibition, hits mostly inhibitors;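 also: IP1 builds up when IMPase is blocked and the TR-FRET signal falls; potency is read from the fitted curve at half-maximal effect; plate controls were basal vehicle for no effect and high inhibitor control for full effect; nearly all actives have a fitted effect of over 50% in size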
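Lithium-sensitised IP1 accumulation assay; M1-expressing CHO cells treated 30 min at 37C with compound. Competitive antibody detection by time-resolved FRET followed a 10 min room-temperature lysis step.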
PNC assembly inh: High Content Assay for Compounds that inhibit the Assembly of the Perinucleolar Compartment | activity change (PNC), negative = inhibition, % at 10 µM | hit rate 3.1% among 140,000 | PC3M PTB-GFP, PNC prevalence imaging, 16 h; hits give low values;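 active = readout at or below -70, meaning at least 70% loss of cells showing the perinucleolar compartment, a nuclear body marking cancer cells; inconclusive = readout between -30 and a set limit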;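 also: plate controls were DMSO wells for no effect and camptothecin positive control wells for full effect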
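Read-out is percentage of cells bearing a perinucleolar compartment, from automated 20x imaging of fixed, Hoechst-stained PC3M PTB-GFP cells. Cells were seeded 4 h, then exposed 16 h to compound (23 nl of library stock) in duplicate plates.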
15-hLO-2 inh: qHTS Assay for Inhibitors of 15-hLO-2 (15-human lipoxygenase 2) | Potency, µM (titrated, usually from 57.1 µM), for inactives: top-dose activity change, negative = inhibition, most hits filed as inhibitors | AID 881, 2007 | hit rate 0.56% among 110,000 | purified 15hLO-2, xylenol orange hydroperoxide absorbance | Polyunsaturated fatty acid lipoxygenase ALOX15B (Homo sapiens), O15296; also: potency is read from the fitted curve at half-maximal effect; nearly all actives have a fitted effect of over 60% in size
Target sequence (O15296 whole entry, looked up): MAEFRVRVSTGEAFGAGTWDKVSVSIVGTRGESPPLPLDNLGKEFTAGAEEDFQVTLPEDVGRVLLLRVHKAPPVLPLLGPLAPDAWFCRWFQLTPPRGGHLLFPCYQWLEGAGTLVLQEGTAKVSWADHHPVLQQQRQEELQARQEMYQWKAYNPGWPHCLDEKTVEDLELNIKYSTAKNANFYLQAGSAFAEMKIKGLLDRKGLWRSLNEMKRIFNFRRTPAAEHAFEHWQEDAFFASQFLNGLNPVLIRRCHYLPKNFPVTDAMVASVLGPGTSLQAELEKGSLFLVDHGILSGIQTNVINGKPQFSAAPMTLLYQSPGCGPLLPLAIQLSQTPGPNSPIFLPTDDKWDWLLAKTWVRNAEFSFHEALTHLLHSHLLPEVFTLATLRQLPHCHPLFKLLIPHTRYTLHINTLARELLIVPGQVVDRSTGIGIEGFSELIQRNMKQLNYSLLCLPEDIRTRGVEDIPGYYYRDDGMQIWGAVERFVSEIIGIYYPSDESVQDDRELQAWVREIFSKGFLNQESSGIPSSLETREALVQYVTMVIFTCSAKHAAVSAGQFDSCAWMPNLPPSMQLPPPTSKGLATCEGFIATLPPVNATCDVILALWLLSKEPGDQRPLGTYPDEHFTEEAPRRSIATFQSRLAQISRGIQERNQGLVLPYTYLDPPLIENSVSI
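Purified human 15hLO-2 (50 nM final) preincubated with compounds 15 min at room temperature in 25 mM Hepes pH 7.5, 0.01% Triton X-100, then 45 uM arachidonic acid added for 90 min; hydroperoxide detected via ferrous/xylenol orange, 573/405 nm absorbance ratio.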
IMPase cell inh: qHTS Assay for Identifying the Cell-Membrane Permeable IMPase Inhibitors. Inositol monophosphatase 1 (Rattus norvegicus), P97697. CHO-M1 cells, IP1 accumulation, HTRF TR-FRET ratio. inhibition (IP1 accumulation), % at 46.1 µM. 120,000 tested, under 10 active; active = well fitted curve in the direction sought with a large enough effect in the signal ratio, not every such curve was filed as active; inconclusive = small, poorly fitted or top-dose-only effect, or a change in a side signal; inactive = no such curve, though single readings can be large or run the other way; the % refers to the signal ratio;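 also: cells stimulated with carbachol in lithium chloride buffer; plate controls were DMSO basal wells for no effect and reference inhibitor wells for full effect; higher means more IMPase inhibition seen as more IP1 and lower FRET ratio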
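CHO-M1 cells (CHO stably expressing M1 receptor), compound up to 46 uM final, stimulated with carbachol (50 uM as added) in buffer with 50mM LiCl, pH 7.4, 30 min at 37C. Cytosolic IP1 read by TR-FRET; AC50 from Hill fits.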
* marks the source's active call; other numbers are inactive results; ? = inconclusive; · = no result shown; [ ] = dose if it differs, or a comment. Unless noted, calls follow the shape of the dose curve; as a rule, active = well fitted curve in the direction sought with a large enough effect; inconclusive = small, poorly fitted or top-dose-only effect, or another doubt; inactive = no such curve, though single readings can be large; an effect the other way counts as inactive or inconclusive. Unless noted, % is scaled to controls: 0 for no effect and ±100 for the full control effect.

SMILES	ALOX12 inhib	IMPase Li cell	PNC assembly inh	15-hLO-2 inh	IMPase cell inh
COc1ncc2nc(-c3ccccc3)c(=O)n(C3CC3)c2n1	·	-4%	·	0%	·
CCOC(=O)C(C(=O)OCC)c1cc(Br)c2noc3c2c1C(=O)c1ccccc1-3	0%	77%[38.3 µM]	-83*	?	7
C[C@@H]1CC[C@H]2[C@H](C)C3[C@H](C[C@H]4[C@@H]5CC=C6C[C@@H](O)CC[C@@]6(C)[C@@H]5C[C@@H](O)[C@]34C)N2C1 (stereo not given in full)	·	14%	·	·	·
C[C@H](CC[C@@H]1OC1(C)C)C1CC[C@H]2[C@@H]3CC=C4C[C@@H](O)CC[C@]4(C)[C@H]3CC[C@]12C (stereo not given in full)	·	-7%	·	·	·
CC(=O)[C@H]1CC[C@@H]2[C@]1(C)CC=C1[C@@]23C=C[C@]2(C[C@H](O)CC[C@@]12C)[C@H](C(=O)O)[C@@H]3C(=O)O	·	-1%	·	·	·
Cc1cc(-c2csc(N)n2)c(C)n1CCC(C)C	-14%	24%[38.3 µM]	?	18%	5
CN(C(=O)COC(=O)CNC(=O)C12CC3CC(CC(C3)C1)C2)C1CCS(=O)(=O)C1 (stereo not given)	6%	-6%	-121*	·	·
CNC(=O)Nc1cccc(C(F)(F)F)c1	-4%	-7%	-100*	·	-2
Fc1ccccc1CSc1nnc(-c2cnccn2)n1Cc1ccco1	-4%	11%	-100*	·	2
O=C(Nc1ccccc1)c1ccc2ccccc2n1	·	6%	·	·	·
COc1ccc(CCNc2oc(-c3ccc(C)cc3)nc2C#N)cc1OC	-5%	25%[38.3 µM]	-108*	-8%	4
CCNC(=S)Nc1ccc(N(c2ccccc2)C(C)C)cc1	?	10%[38.3 µM]	?	?	10
CCN(CC)S(=O)(=O)c1ccc(N2CCN(S(=O)(=O)c3ccc4c(c3)OCCO4)CC2)nc1	3%	27%[38.3 µM]	-91*	0%	-5
C=CCNC(=O)c1ccccc1NC(=O)c1ccccc1C	-2%	-8%	-100*	·	-14
CCOc1ccc(S(=O)(=O)N2CCN(C(=S)NC3CC3)CC2)cc1	·	-1%	·	·	·
CCCC(=O)NC(=S)Nc1ccccc1C(=O)OC	1%	2%[38.3 µM]	-108*	-10%	2
Cn1ncc2c(Nc3ccc(-c4ccccc4)cc3)ncnc21	-7%	10%[38.3 µM]	-82*	-6%	11
CC1CCCO1 (stereo not given)	-3%	17%	·	-11%	·
COC(=O)C1=C(N)Oc2cc(C)n(Cc3cccnc3)c(=O)c2C1c1ccccc1OC (stereo not given)	-3%	-6%[38.3 µM]	-86*	25%	?
Cc1cccc2cc(C#N)c(SCC(=O)N3CC(=O)Nc4ccccc43)nc12	-1%	-8%[38.3 µM]	-85*	-15%	9
O=C(N/N=C(\c1ccccc1)c1cccnc1)C(O)(c1ccccc1)c1ccccc1	-2%	13%[38.3 µM]	-92*	5%	0
COc1ccc(-c2cc(C(F)(F)F)n3nc(C(=O)Nc4ccccc4SC)cc3n2)cc1OC	·	·	·	·	6
Cc1c(C(=O)N/N=C/c2ccc(Cl)cc2)[nH]c2ccc(Cl)cc12	1%	3%	-112*	·	1
O=C(c1ccco1)N1CCN(C(=O)C2CCCO2)CC1 (stereo not given)	-4%	0%	-100*	·	-7
COc1ccc(-c2noc(-c3ccccc3Cl)n2)cc1OC	5%	8.9µM*	?	2%	2
SMILES	ALOX12 inhib	IMPase Li cell	PNC assembly inh	15-hLO-2 inh	IMPase cell inh
CSc1cnn(Cc2ccccc2)c(=O)c1SCc1ccccc1	-1%	16%	8	·	·
COc1ccc(Cc2nnc(NC(=O)Cc3cccs3)s2)cc1OC	-11%	2%	-100*	·	-10
O=C(NN=C1CCCC1)NC1CCCCC1	-3%	-5%	-118*	·	·
Nc1nnn(Cc2ccccc2)n1	8%	-5%	-100*	·	-7
CCOC(=O)c1cc(NC(=O)Nc2ccc(OC)c(OC)c2)c(C)nc1C	1%	4%[38.3 µM]	-102*	-1%	-1
N#CCCn1c(=O)c(-c2ccccc2)nc2cnc(Oc3cccc(Cl)c3)nc21	-3%	?	·	-6%	·
Cc1ccc(OCC(=O)N2CCc3ccccc32)cc1	-2%	7%	11	·	·
CCOC(=O)Cn1c(=S)[nH]c2c(oc3ccc(Cl)cc32)c1=O	2%	8.9µM*	?	-26%	?
CC(=O)c1sc(NC(=O)COc2ccc(Cl)cc2Cl)nc1C	·	10µM*	·	·	·
Cc1ccc(-c2cc(-c3ccccc3)[nH]c(=S)c2C#N)cc1	2%	?	25	6%[11.4 µM]	-9[1.84 µM]
Cc1[nH]ccc(=O)c1OCc1c(F)cccc1Cl	·	1%	·	·	·
Cn1c(=O)c2c(nc(SCC(=O)OCc3ccccc3)n2C)n(C)c1=O	-2%	-8%[38.3 µM]	-96*	-3%	-9
Cc1cc(C(F)(F)F)n(-c2nc(C(=O)NNS(=O)(=O)c3ccccc3)cs2)n1	1%	25%[38.3 µM]	?	-5%	-1
COc1cccc(-c2nc(SCC(=O)Nc3ccc4c(c3)OCO4)c(-c3ccccc3)[nH]2)c1	·	·	·	·	0
CCOC(=O)c1cc(-c2cc3ccccc3o2)n[nH]1	-2%	14%[38.3 µM]	-12	-13%	-1
CC(C)=CC[C@@H](O)C1=CC(=O)c2c(O)ccc(O)c2C1=O	·	98%	·	·	·
Fc1ccc(CSc2nnc(-c3cnccn3)n2Cc2ccco2)cc1	-1%	27%[38.3 µM]	-17	-2%	17
CC(C)c1nc(SCC(=O)Nc2nc3c(s2)CCCC3)c2ccccc2n1	-8%	18%[38.3 µM]	?	11%[11.4 µM]	6[1.84 µM]
COc1ccc(NC(=S)N2CCN(c3ccccn3)CC2)cc1OC	-3%	·	-115*	·	3
Fc1cccc(-c2cc3nc4c(c(N5CCOCC5)n3n2)CCCC4)c1	-3%	17%[38.3 µM]	-91*	5%	11
Cc1ccc(-c2cnn(-c3cccc([N+](=O)[O-])c3)c2N)cc1	-4%	-1%[38.3 µM]	-87*	-3%	0
O=C(O)c1ccccc1C(=O)c1ccc(Oc2ccccc2)cc1	7%	0%	-85*	·	·
N#Cc1c(-c2ccccc2)nc(SCc2nc(N)nc(N3CCCCC3)n2)[nH]c1=O	2%	4.5µM*	-4	-5%	-15
O=C(CSc1oc(-c2ccccc2)nc1S(=O)(=O)c1ccc(F)cc1)NCC1CCCO1 (stereo not given)	0%	?	-100*	·	-4
Cc1cc(SCCC(=O)O)nc2c(C)cccc12	9%	10µM*	-26	7%	?
Cc1csc(NC(=O)C2C3C=CC(C3)C2C(=O)O)n1 (stereo not given)	8%	5%[38.3 µM]	-27	-1%	2
